# gsp agonist: qHTS for Agonist of gsp, the Etiologic Mutation Responsible for Fibrous Dysplasia/McCune-Albright Syndrome: qHTS; Potency, µM (titrated, usually from 76.9 µM), for the others: at the highest dose activation (cAMP increase), hits mostly activators; 0.13% of 340,000 active; AID 624287, 2012; gsp mutant cells, cAMP HTRF, 30 min; active means well fitted activation curve with a large enough effect; inconclusive means small, poorly fitted or top-dose-only effect, or another doubt; inactive means no such curve, though single readings can be large or run the other way; cell line not stated here;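 further: phosphodiesterase inhibitor Ro 20-1724 added with compounds to block cAMP breakdown; nearly all actives have a fitted effect of over 60% in size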
#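 Cells in DMEM/10% FBS with G418 were pretreated with compounds in DMSO plus […] (300 uM stock) for 30 min at 37C. cAMP was measured by HTRF (cAMP-d2 plus anti-cAMP antibody-K) after 30 min at room temperature.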
# 12-LOX inh: Primary qHTS assay for inhibitors of human arachidonate 12S-lipoxygenase (ALOX12): Round 2; Polyunsaturated fatty acid lipoxygenase ALOX12 (Homo sapiens), P18054; purified 12hLO, xylenol orange hydroperoxide absorbance; Potency, µM (titrated, usually from 108 µM), for the others: top-dose activity change, negative = inhibition, most hits filed as inhibitors; 1.1% of 580,000 active; further: on the % scale 0 is the no-effect control and ±100 the full control effect
# Target sequence (P18054 whole entry, looked up): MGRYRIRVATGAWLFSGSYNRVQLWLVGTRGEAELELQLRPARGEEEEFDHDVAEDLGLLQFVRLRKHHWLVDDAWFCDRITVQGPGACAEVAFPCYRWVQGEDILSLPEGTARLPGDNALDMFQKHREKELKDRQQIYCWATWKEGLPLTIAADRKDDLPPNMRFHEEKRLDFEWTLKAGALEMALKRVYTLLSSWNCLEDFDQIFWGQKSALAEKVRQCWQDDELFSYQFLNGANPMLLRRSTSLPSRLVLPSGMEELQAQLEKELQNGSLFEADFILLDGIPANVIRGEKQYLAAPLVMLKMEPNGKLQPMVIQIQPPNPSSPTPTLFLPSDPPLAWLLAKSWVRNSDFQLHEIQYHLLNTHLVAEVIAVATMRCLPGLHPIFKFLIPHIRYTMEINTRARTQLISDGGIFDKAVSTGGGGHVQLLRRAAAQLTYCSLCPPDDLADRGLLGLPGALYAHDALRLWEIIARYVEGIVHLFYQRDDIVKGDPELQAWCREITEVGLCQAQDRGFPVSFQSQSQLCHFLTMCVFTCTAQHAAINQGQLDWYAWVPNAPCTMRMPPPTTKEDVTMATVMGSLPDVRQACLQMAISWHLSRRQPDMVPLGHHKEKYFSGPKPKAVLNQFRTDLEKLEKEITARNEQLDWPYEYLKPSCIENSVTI
#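 Purified human 12hLO at 150 nM in 25 mM Hepes, 0.01% Triton X-100, pH 7.0, preincubated 15 min at room temperature with compound. Reaction started with 40 uM arachidonic acid, 30 min at room temperature. Hydroperoxide measured by Fe-xylenol orange, 573/405 nm absorbance ratio.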
# FUS suppressor: qHTS for Suppressors of FUS Proteinopathy: Primary screen using FUS-linked yeast assay; S. cerevisiae FUS-expressing, growth rescue, OD600, 24 h; Potency, µM (top dose mostly 76.6 µM), hits mostly activators; 0.24% of 390,000 active; AID 1347120, 2019;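 further: plate controls were DMSO vehicle for no effect and reference control for full effect; nearly all actives have a fitted effect of over 55% in size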
#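 Steps: raffinose overnight preculture; dilution to OD 0.005 in 2% galactose minimal medium; compound addition (concentration series); 24hr at 30C, 99% humidity; absorbance read at 600 nm.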
# gsp antag: qHTS for Antagonists of gsp, the Etiologic Mutation Responsible for Fibrous Dysplasia/McCune-Albright Syndrome: qHTS; gsp-mutant cells, cAMP HTRF, 30 min; Potency, µM (titrated, usually from 76.9 µM), without a hit: at the top dose activity change, negative = inhibition, actives largely listed as inhibitors; 0.4% of 340,000 active; calls by dose curve; cell line not stated here;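 further: intracellular cAMP measured with PDE inhibitor Ro 20-1724 present during compound exposure; on the % scale 0 is the no-effect control and ±100 the full control effect; nearly all actives have a fitted effect of over 65% in size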
#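 Measurement of cellular cAMP by homogeneous time-resolved fluorescence following a 30 min compound exposure at 37C. The PDE inhibitor […] was present throughout; the assay buffer was DPBS with 0.05% BSA and 0.005% Tween 20.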
# Mito fusion yeast: qHTS Assay for Small Molecule Inhibitors of Mitochondrial Division or Activators of Mitochondrial Fusion; AID 485298, 2010; 0.23% of 320,000 active; S. cerevisiae fusion-defective mutant growth rescue, CellTiterGlo 48 h; Potency, µM (top dose mostly 46.1 µM), for the others: at the highest dose growth rescue (activation), usual class: activators; further: % of control where 0% means no effect; nearly all actives have a fitted effect of over 45% in size
#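 Compounds are tested for their ability to restore growth of mitochondrial fusion-defective yeast strains at non-permissive 37C in YPEG medium over 48 hours. Viability is quantified by luciferase luminescence.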
# Numbers without * were called inactive; i = inactive; ? = inconclusive; . = no result shown; ! = not confirmed by another sample; [ ] = remark or other dose. The list is not random: actives were taken first. Their share in the collection is about 1.6%. Unless noted, the call rests on the fitted dose curve; in most records, active means well fitted curve in the direction sought with a large enough effect; inconclusive means small, poorly fitted or top-dose-only effect, or another doubt; inactive means no such curve, though single readings can be large; an effect the other way counts as inactive or inconclusive. Potency means the concentration at half of the fitted maximal effect.
SMILES,gsp agonist,12-LOX inh,FUS suppressor,gsp antag,Mito fusion yeast
COCCn1c(CN2CCN(C(=O)c3ccco3)CC2)nc2c1c(=O)n(C)c(=O)n2C,18µM*,13%,i,-5%,-4%
COC(=O)c1ccccc1NC(=O)Cn1c(=O)cc(-c2ccccc2)c2c(C)nn(C)c21,.,?,i,.,.
CSc1ccc(/C=N/Nc2ccc(Cl)c(Cl)c2)cc1,.,2µM*,.,.,.
Cc1ccc(C)c(NC(=O)CCn2cnc3c2c(=O)n(C)c(=O)n3C)c1,.,13%,.,.,.
COc1ccc(-c2csc(NC(=O)CSCC(=O)Nc3cc(C)on3)n2)cc1,-63%,64%,.,-10%,-1%
CCCN1CCN(C(=O)c2ccc(-n3nc(C)c(-c4ccccc4)c3NC(C)=O)cc2)CC1,.,-36%,.,.,.
Cc1cc(SCC(=O)NC23CC4CC(CC(C4)C2)C3)nc2ccccc12,.,-21%,.,.,.
O=C1NC(=O)/C(=C\c2ccc(Oc3cnccn3)cc2)S1,-1%[15.4 µM],-15%,i,?,-5%
COc1ccc(CNC(=S)NC(C)CCc2ccccc2)cc1 (configuration not stated),?,40µM*,i,-3%,-2%
O=C(CSc1nc2cc([N+](=O)[O-])ccc2o1)Nc1ccc(Cl)cc1,.,22µM*,.,.,.
CC(C)c1nc2c(c(-c3ccc(Cl)cc3)n1)CCN(C(=O)c1ccccc1F)CC2,.,5%[6.33 µM],.,.,.
Cc1[nH]n(-c2ccc(Br)cc2)c(=O)c1/C=N/NC(=O)c1ccccc1,-38%,0%,i,-11%,0%
COc1ccc(CN2CCN(C(=O)c3cccc4ccccc34)CC2)cc1Br,-44%,0.56µM*,i,-11%,13%
Cc1ccc(CN2CCCCCCNC(=O)[C@@H]3C[C@@H](C(=O)N4CCN(c5ccccn5)CC4)C[C@@H]32)o1,.,47%,.,.,.
CC1(C)CC(C)(c2ccccc2)c2cccc(C(=O)O)c2N1 (configuration not stated),.,-59%,.,.,.
CC(=C/c1ccccc1)/C=N/n1c(-c2ccncc2)n[nH]c1=S,?,13µM*,i,-17%,20%
NNc1cc(N2CCN(c3ccccc3)CC2)ncn1,.,29%,.,.,.
O=C1Nc2ccccc2CN(CC2CCCCC2)C12CCNC2 (configuration not stated),.,2%[6.33 µM],.,.,.
Cc1ccc(Cl)cc1N1CCN(C(=O)CSc2nnc3n2C(C)(C)Cc2ccccc2-3)CC1,3%,8%,i,?,16µM*
O=c1[nH]c2ccc(-c3csc(NC4CC4)n3)cc2[nH]1,.,18µM*,.,.,.
O=C(O)CCCN1C(=O)/C(=C/C=C/c2ccco2)SC1=S,-7%[15.4 µM],?,i,-25%,-5%
O=C(O)c1cc(-c2ccco2)nc2ccccc12,20%,7.1µM*,i,6%,-2%
CC(C)NC(=O)Cn1ccc2c(Cl)cccc21,.,-3%,.,.,.
CCn1cc(-c2cc(C(=O)O)c3ccccc3n2)c(C)n1,-20%,13µM*!,i,-5%,-10%
CC(C)(C)N1C(=O)[C@H]2[C@@H](c3ccc(Br)cc3)N3C(=O)N(c4cccc(Cl)c4)C(=O)[C@@]3(Cc3ccccc3)[C@H]2C1=O,-15%,3%,13µM*,-9%,7%
SMILES,gsp agonist,12-LOX inh,FUS suppressor,gsp antag,Mito fusion yeast
COc1ccccc1Oc1coc2cc(OC(=O)c3ccc(F)cc3)ccc2c1=O,.,12%,.,.,.
CN1CCC(N[C@@H](Cc2c[nH]c3ccccc23)C(=O)NCC(c2ccccc2)c2ccccc2)(C(=O)NC2CCCCC2)CC1,.,.,i,.,.
Cc1nn(-c2ccc(C(F)(F)F)cc2)c(C)c1[C@@H]1C=C[C@@H](NC(=O)COCC(=O)O)C1,.,14%,.,.,.
C=CCn1c(N)c(C(=O)NCCC2=CCCCC2)sc1=S,-7%,18µM*,i,0%,5%
CC(=O)Nc1ccc(NS(=O)(=O)c2cccc3ccccc23)cc1,-12%,0%,i,-12%,-1%
CC(=O)Nc1cccc(-c2nnc(SCC(=O)c3cc([N+](=O)[O-])ccc3Cl)o2)c1,.,-9%,13µM*,.,.

# Screening data from PubChem BioAssay.
